Assay results: PubChem BioAssay (EPA / NIEHS)
Calls of active or inactive are those of the source. How the source made its calls: active means hit-call score of the fitted dose curve at least 0.9, where 1 is the maximum; inactive means score below 0.9.

assay: BSK_BE3C_SRB: Viability Assessment in the BioMAP Diversity Plus: BE3C Assay (AID 2283028); conditions: primary human bronchial epithelial cells;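 on AC50: fitted both ways so AC50 may mark signal gain or loss versus DMSO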
Method: BSK_BE3C is a cell-based, multiplexed-readout assay that uses bronchial epithelial cell, a human lung primary cell, with measurements taken at 24 hours after chemical dosing in a 96-well plate.BSK_BE3C_SRB is an assay component measured in the BSK_BE3C assay. It measures 0.1% sulforhodamine related to cell death using Sulforhodamine staining technology.Data from the assay component BSK_BE3C_SRB was analyzed into 1 assay endpoint. This assay endpoint, BSK_BE3C_SRB, was analyzed with bidirectional fitting relative to DMSO as the negative control and baseline of activity. Using a type of viability reporter, gain or loss-of-signal activity can be used to understand changes in the signaling. Furthermore, this assay endpoint can be referred to as a primary readout, because this assay has produced multiple assay endpoints where this one serves a signaling function. To generalize the intended target to other relatable targets, this assay endpoint is annotated to the cell morphology intended target family, where the subfamily is cell conformation.
The levels of cell surface (or secreted, indicated by the prefix "s") biomarker endpoints were measured by ELISA. Overt cytotoxicity to cells in confluent adherent cultures (all systems other than the BT system) was assessed by measuring total protein levels using sulforhodamine B (SRB) staining in parallel cultures at the time of biomarker measurements, indicated as SRB endpoints. For proliferation assays for adherent cell types, individual cell types are cultured at sub-confluence and relative cell numbers quantified by SRB staining at time points optimized for each system (48 h: 3C and CASM3C systems; 72 h: BT and HDF3CGF systems; 96 h: SAg system). SRB was performed by staining cells with 0.1% SRB after fixation with 10% TCA and reading wells at 560 nm.Viability and proliferation of PBMC (T cells) was quantified by Alamar Blue reduction for the SAg and BT systems. For PBMC viability (referred to as PBMC Cytotoxicity within the assay endpoint names), cells were plated (75,000/well in a 96-well plate) and then chemical samples added for 1 h before addition of activators, SEB and TSST-1 (20 ng/mL final concentration each). Cells were incubated for 90 h. Then, Alamar Blue (20 uL/well) (Invitrogen, Cat DAL1100) was added for 6 h, and the plates were read with a fluorescence microplate reader at 546/580 nm (excitation/emission). For PBMC proliferation, cells were plated and activated as above but incubated for only 16 h prior to addition of Alamar Blue. Plates were read after 6 h.

SMILES	outcome	AC50
Cc1cc(C2(c3cc(C)c(O)cc3C)OS(=O)(=O)c3ccccc32)c(C)cc1O	inactive	
NCCNCCN	inactive	
CC(=O)Nc1ccccc1O	inactive	
CC1CCC(C(C)CS)CC1S (stereo not given)		29.9 µM (active)
OC[C@H]1O[C@H](O[C@]2(CCl)O[C@H](CCl)[C@@H](O)[C@@H]2O)[C@H](O)[C@@H](O)[C@H]1Cl	inactive	
O=C(O)C[C@H](O)C[C@H](O)/C=C/c1c(C2CC2)nc2ccccc2c1-c1ccc(F)cc1	inactive	
CCn1c2ccccc2c2cc(N)ccc21	inactive	
CC(=O)O[C@]1(C(C)=O)CC[C@H]2[C@@H]3C[C@H](C)C4=CC(=O)CC[C@]4(C)[C@H]3CC[C@@]21C	inactive	
C#C[C@]1(O)CC[C@H]2[C@@H]3CCC4=Cc5oncc5C[C@]4(C)[C@H]3CC[C@@]21C	inactive	
C=C[Si](OCC)(OCC)OCC	inactive	
CC(=O)OCCC(C)CC(C)(C)C (stereo not given)	inactive	
Cc1ccc(O)c(C(C)(C)C)c1		31.9 µM (active)
CCCCC/C=C/C=C/C=O		30.3 µM (active)
BrC1CCC(Br)C(Br)CCC(Br)C(Br)CCC1Br (stereo not given)	inactive	
Cc1ccc(Nc2ccc(O)c3c2C(=O)c2ccccc2C3=O)cc1	inactive	
COc1cc(C=O)ccc1OC(=O)C(C)C	inactive	
CCCCC(CC)COCCC#N (stereo not given)	inactive	
CCc1c(C)cc(N)c(CC)c1N	inactive	
CC(=O)/C=C/C1=C(C)CCCC1(C)C	inactive	
CCCCCCCCCC=O	inactive	

SMILES	outcome	AC50
CC(C)Oc1ccccc1O	inactive	
O=C(O)c1ccc([N+](=O)[O-])cc1	inactive	
CC(=O)[C@H]1CC[C@H]2[C@@H]3CC=C4C[C@@H](O)CC[C@]4(C)[C@H]3CC[C@]12C	inactive	
CC1COc2ccccc2N1C(=O)C(Cl)Cl (stereo not given)	inactive	
CCC(=O)OCc1ccccc1	inactive	
C=CCOC(=O)CCC1CCCCC1	inactive	
c1ccc2sc(SN(C3CCCCC3)C3CCCCC3)nc2c1	inactive	
N#Cc1ccc(CC(=NNC(=O)Nc2ccc(OC(F)(F)F)cc2)c2cccc(C(F)(F)F)c2)cc1	inactive	
CC(C)(COC(=O)c1ccccc1)COC(=O)c1ccccc1	inactive	
Nc1cc([N+](=O)[O-])ccc1O	inactive	
O=C=NC1CCC(CC2CCC(N=C=O)CC2)CC1 (stereo not given)	inactive	
C=C(C)C(=O)O[C@H]1C[C@@H]2CC[C@@]1(C)C2(C)C		34.7 µM (active)
Nc1cc([N+](=O)[O-])ccc1Cl	inactive	
CC(C)c1ccc(C(C)C)cc1	inactive	
O=P(c1ccccc1)(c1ccccc1)c1ccccc1	inactive	
CCCCCCCCC=O	inactive	
CCCCC(CC)COC(=O)/C=C\C(=O)OCC(CC)CCCC (stereo not given)	inactive	
c1ccc2c(c1)c1cccc3ccc4cccc2c4c31	inactive	
O=[N+]([O-])c1cc(C(F)(F)F)ccc1Cl	inactive	
O=C(O)c1cn(-c2ccc(F)cc2)c2cc(N3CCNCC3)c(F)cc2c1=O	inactive	
